# Experimental data reported in article PMC12040169 (PLOS Biology, 2025).
# Tested on: T1, C. trachomatis L2/434/Bu expressing GFP (CTL2-GFP)
# T1 construct: L2/434/Bu GFP intracellular growth in HeLa cells
# Design: species or system HeLa; C. trachomatis total inclusion area by high-content imaging, normalised to DMSO
# Settings: total inclusion area; 28.5 h, 10 µM; inhibitor
# Text: We screened a library of 36,785 small molecules displaying drug-like properties and covering a wide chemical space (Fig 1A and S2A Data). In this process, we also complemented the assay described above with an imaging-based readout (Fig 1B). After measurements of bulk GFP and resorufin fluorescence, cells were fixed, stained with the DNA dye Hoechst, and imaged at a high-content imaging platform to detect chlamydial inclusions (GFP) and host cell nuclei (Hoechst). The total area and number of inclusions in individual wells and the number of nuclei then served as additional proxies for chlamydial growth and host cell viability. […] MICs were calculated as described above.
row,SMILES,% of control remaining
1,O=C(c1cccc(S(=O)(=O)F)c1)N1CCCCC1 [CBK074224],0.8769
2,CCOC(=O)CC(C)(O)P(=O)(OC)OC (stereo not drawn) [CBK261287],1.025
3,S=P(Oc1ccccc1)(Oc1ccccc1)Oc1ccccc1 [CBK260987],0.9936
